The results in this text go back to the supplement of paper PMC13380429.

The test system of assay [1] is Vero E6 infected with SARS-CoV-2. In words: morphology score (similarity to uninfected cells); higher = more like uninfected cells. As to conditions: 24 h.
For assay [2] the test system is unchanged. The assay is described as follows: SARS-CoV-2 infection rate relative to infected DMSO; higher = more infection, active = 60 or less. Conditions: 24 h.
The test system is the same in assay [3]. In words: inhibition of SARS-CoV-2 cytopathic effect; higher = more antiviral protection, active = above 15. As to conditions: 48 h.

Structures are written as SMILES.

In turn, `CCOC(=O)[C@H](CCc1ccccc1)N[C@H]1CS[C@H](c2cccs2)CN(CC(=O)O)C1=O` [temocapril] (10 µM) yielded a morphology score in assay [1] of 0.0304. The SARS-CoV-2 infection rate in assay [2] was 114% (inactive).

For the molecule `O=C(O)c1cc(=O)[nH]c(=O)[nH]1` [orotic-acid], the “inhibition of SARS-CoV-2 cytopathic effect” value (shortened to “inhibition”) in assay [3] (1 nM) was -2.95% (inactive); in assay [3] (8.33 nM), 1.49% (inactive); in assay [3] (100 nM), -1% (inactive); in assay [3] (833.33 nM), 0.78% (inactive); in assay [3] (10000 nM) it was 0.21% (inactive).

Regarding `O=C1NC(=O)C(c2ccccc2)(c2ccccc2)N1` [phenytoin], the “inhibition” value is -2.48% (inactive) in assay [3] (1 nM); 0.49% (inactive) in assay [3] (8.33 nM); -0.76% (inactive) in assay [3] (100 nM); -0.84% (inactive) in assay [3] (833.33 nM); 0.37% (inactive) in assay [3] (10000 nM).

Consider `Fc1ccc(-c2cncc(CN3CCN(c4cccc5c4OCCO5)CC3)c2)cc1` [adoprazine] (10 µM), for which the morphology score in assay [1] stood at 0.131. Further, the SARS-CoV-2 infection rate in assay [2] was 101% (inactive).

For the molecule `CN(C)/N=N/c1[nH]cnc1C(N)=O` [dacarbazine], the “inhibition” value is 2.03% (inactive) in assay [3] (1 nM); 1.02% (inactive) in assay [3] (8.33 nM); 2.4% (inactive) in assay [3] (100 nM); 2.07% (inactive) in assay [3] (833.33 nM); -3.02% (inactive) in assay [3] (10000 nM).

On to `CCC(NC(C)C)C(O)c1ccc(O)c2[nH]c(=O)ccc12` (centres undefined) [procaterol], for which the “inhibition” value in assay [3] (1 nM) was -1.54% (inactive); in assay [3] (8.33 nM) it was 0.18% (inactive); in assay [3] (100 nM), -2.76% (inactive); in assay [3] (833.33 nM) it was -0.33% (inactive); in assay [3] (10000 nM) it was -1.47% (inactive).

As for `C[N+]1(CCCCC[N+]2(C)CCCC2)CCCC1` [pentolinium], the “inhibition” value in assay [3] (1 nM) is 2.83% (inactive); in assay [3] (8.33 nM), 4.75% (inactive); in assay [3] (100 nM), 5.22% (inactive); in assay [3] (833.33 nM), 4.57% (inactive); in assay [3] (10000 nM), 0.64% (inactive).

On to `NCC[C@H](O)C(=O)N[C@@H]1C[C@H](N)[C@@H](O[C@H]2O[C@H](CN)[C@@H](O)[C@H](O)[C@H]2O)[C@H](O)[C@H]1O[C@H]1O[C@H](CO)[C@@H](O)[C@H](N)[C@H]1O` [amikacin], for which the “inhibition” value was -1.45% (inactive) in assay [3] (1 nM); 0.75% (inactive) in assay [3] (8.33 nM); 0.51% (inactive) in assay [3] (100 nM); 2.36% (inactive) in assay [3] (833.33 nM); -0.28% (inactive) in assay [3] (10000 nM).

As to `Cc1ccc(-c2c(-c3nn(C)c4ncnc(N5CC[C@H](N6CCCCC6)C5)c34)cnn2C)cc1`, the “inhibition” value is -0.9% (inactive) in assay [3] (1 nM); -0.84% (inactive) in assay [3] (8.33 nM); 0.89% (inactive) in assay [3] (100 nM); -2.4% (inactive) in assay [3] (833.33 nM); -0.65% (inactive) in assay [3] (10000 nM).

As to `C[C@@H](O[C@H]1OCCN(Cc2nn(P(=O)(O)O)c(=O)[nH]2)[C@H]1c1ccc(F)cc1)c1cc(C(F)(F)F)cc(C(F)(F)F)c1` [fosaprepitant-dimeglumine], the “inhibition” value was -0.45% (inactive) in assay [3] (1 nM); 3.23% (inactive) in assay [3] (8.33 nM); 1% (inactive) in assay [3] (100 nM); -0.01% (inactive) in assay [3] (833.33 nM); -0.52% (inactive) in assay [3] (10000 nM).

Turning to `CC(C)(C)NCC(O)COc1cccc2[nH]c(C#N)cc12` (centres undefined) [cyanopindolol], the “inhibition” value is 1.56% (inactive) in assay [3] (1 nM); 1.94% (inactive) in assay [3] (8.33 nM); 0.47% (inactive) in assay [3] (100 nM); -2.7% (inactive) in assay [3] (833.33 nM); -1.96% (inactive) in assay [3] (10000 nM).

Regarding `C[C@H]1O[C@@H](O[C@H]2[C@@H](O)C[C@H](O[C@H]3[C@@H](O)C[C@H](O[C@H]4CC[C@@]5(C)[C@H](CC[C@@H]6[C@@H]5C[C@@H](O)[C@]5(C)[C@@H](C7=CC(=O)OC7)CC[C@]65O)C4)O[C@@H]3C)O[C@@H]2C)C[C@H](O)[C@@H]1O` [digoxin], the “inhibition” value was -0.14% (inactive) in assay [3] (1 nM); -0.96% (inactive) in assay [3] (8.33 nM); -7.12% (inactive) in assay [3] (100 nM); -13.3% (inactive) in assay [3] (833.33 nM); -14.5% (inactive) in assay [3] (10000 nM).
